Assay outcomes as filed in PubChem BioAssay.
Shown are actives, neighbours in structure and some others; about 10% of the full set was active somewhere.
HP1b chromo inh: HTS for Inhibitors of HP1-beta Chromodomain Interactions with Methylated Histone Tails; Potency, µM (series often up to 114 µM), hits mostly inhibitors; AlphaScreen HP1-beta / biotin-H3K9me3 peptide binding; hit rate 0.56% among 390,000; AID 540317, 2011; Chromobox protein homolog 1 (Homo sapiens), P83916; also: nearly all actives have a fitted effect of over 70% in size
Target sequence (P83916 whole entry, looked up): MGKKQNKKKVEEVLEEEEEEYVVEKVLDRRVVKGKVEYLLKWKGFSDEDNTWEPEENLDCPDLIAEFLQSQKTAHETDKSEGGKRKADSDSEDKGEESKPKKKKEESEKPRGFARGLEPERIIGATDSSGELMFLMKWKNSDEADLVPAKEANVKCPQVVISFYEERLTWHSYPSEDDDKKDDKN
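HP1-beta protein (50 nM final) preincubated 30 min at room temperature with biotinylated H3(1-18)K9me3 peptide (50 nM) in PBS pH 7.4, 0.01% Tween-20, then compound added for 30 min. AlphaScreen streptavidin donor/nickel chelate acceptor beads (10 ug/mL final), 30 min dark, luminescence read.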
JMJD2A Tudor: qHTS Assay for Inhibitors of JMJD2A-Tudor Domain; Lysine-specific demethylase 4A (Homo sapiens), O75164; AlphaScreen JMJD2A-Tudor / H3K4me3 peptide binding; Potency, µM (series often up to 114 µM), most hits filed as inhibitors; hit rate 4.4% among 390,000; AID 504339, 2011; also: nearly all actives have a fitted effect of over 50% in size
BAZ2B inh: qHTS Assay for Inhibitors of BAZ2B | hit rate 4.4% among 360,000 | AlphaScreen BAZ2B-H3K14Ac peptide displacement | Bromodomain adjacent to zinc finger domain protein 2B (Homo sapiens), Q9UIF8 | Potency, µM (series often up to 114 µM), usual class: inhibitors | AID 504333, 2011; also: nearly all actives have a fitted effect of over 60% in size
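In this displacement format the biotinylated H3(5-23) peptide acetylated at Lys14 serves as ligand at 50 nM, with BAZ2B at 50 nM in PBS pH 7.4 containing 0.01% Tween-20. Donor and acceptor beads are 10 ug/mL final.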
G9a inh: qHTS Assay for Inhibitors of Histone Lysine Methyltransferase G9a | Histone-lysine N-methyltransferase EHMT2 (Homo sapiens), Q96KQ7 | G9a H3K9 monomethylation, AlphaScreen, 2 h | Potency, µM (titrated, usually from 102 µM), actives largely listed as inhibitors | hit rate 8.8% among 350,000 | AID 504332, 2011; also: nearly all actives have a fitted effect of over 75% in size
Target sequence (Q96KQ7 913-1193 limits assumed): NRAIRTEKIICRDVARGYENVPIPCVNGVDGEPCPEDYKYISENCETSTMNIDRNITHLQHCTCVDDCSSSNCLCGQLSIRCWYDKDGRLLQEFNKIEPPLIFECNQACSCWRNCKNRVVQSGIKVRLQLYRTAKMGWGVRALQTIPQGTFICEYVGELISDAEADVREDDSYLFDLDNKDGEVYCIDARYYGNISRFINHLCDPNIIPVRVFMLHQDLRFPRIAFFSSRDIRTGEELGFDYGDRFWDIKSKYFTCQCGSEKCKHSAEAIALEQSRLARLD
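Compounds were preincubated with 20 nM G9a for 15 min, after which biotinylated H3K9 peptide (500 nM) and SAM (20 uM) started a 2 h room-temperature reaction. Monomethylated product was quantified by antibody-based AlphaScreen chemiluminescence.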
CtBP-E1A blk: qHTS Assay for Inhibitors of the CtBP/E1A Interaction | AlphaScreen GST-E1A/His-CtBP binding, 1536-well; stronger effect = lower value | activity change, % (test concentration not listed) | hit rate 0.49% among 340,000; in the data active = activity change below about -65%; inconclusive = mostly about -30% to -63%
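Homogeneous bead-based format: GST-tagged E1A captured on glutathione donor beads, His-tagged CtBP on nickel acceptor beads; compounds precede bead addition by 2 h at 37 °C.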
Six1-Eya2 blk: qHTS Assay for Inhibitors of the Six1/Eya2 Interaction; Homeobox protein SIX1 (Homo sapiens) + Protein phosphatase EYA2 (Homo sapiens), …; AlphaScreen GST-Six1/His-Eya2 binding, biochemical; stronger effect = lower value; activity change, % (concentration not given with the values); hit rate 0.56% among 360,000; in the data active = activity change below about -65%; inconclusive = mostly about -30% to -63%
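GST-Six1 + His-Eya2 (5X stock: 250/500 nM); Tris pH 8.0, 300 mM NaCl, 0.05% BSA, 0.02% Tween 20; GSH donor/Ni acceptor beads; 1 h 37 °C dark; AlphaScreen readout.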
Hits are given with their value; i = inactive; ? = inconclusive; nt = no result given; [ ] = another dose, or the depositor's remark. Unless noted, calls follow the shape of the dose curve; as a rule, active = well fitted inhibition curve with a large enough effect; inconclusive = small, poorly fitted or top-dose-only effect; inactive = no such curve, though single readings can be large or run the other way.

SMILES	HP1b chromo inh	JMJD2A Tudor	BAZ2B inh	G9a inh	CtBP-E1A blk	Six1-Eya2 blk
COc1nccnc1NS(=O)(=O)c1ccc(N=Cc2c(C)[nH]n(-c3ccccc3)c2=O)cc1	i	i	?	56.2µM	i	i
O=S(=O)(c1cccc(-c2n[nH]c(=S)n2C2CCCC2)c1)N1CCOCC1	i	3.98µM	nt	10µM	i	i
CCOc1ccc2nc(NC(=O)Nc3cccs3)sc2c1	i	?	i	45µM	i	i
O=C(C1CCN(S(=O)(=O)c2ccc(Br)s2)CC1)N1CCN(c2cccc(Cl)c2)CC1	i	i	i	i	nt	nt
C=CCn1c(SCCOc2ccccc2)nnc1C(C)NC(=O)c1ccccc1 (stereo not drawn)	i	i	i	i	i	i
O=C(CSc1nc2ccccc2n1Cc1ccc(F)c(Cl)c1)N1CCN(c2ccc(F)cc2)CC1	i	i	i	i	nt	nt
Cc1cc(C)c(Cn2c(=O)n(Cc3ccccc3)c(=O)c3c(C)c(C)sc32)c(C)c1	i	i	i	i	nt	nt
O=C(O)c1ccc(N/N=C/c2cc3ccccc3nc2Cl)cc1	i	i	i	?	nt	i
COCCn1c(C)cc(C(=O)COC(=O)C23CC4CC(CC(O)(C4)C2)C3)c1C	i	i	?	?	i	i
O=C(OCC(=O)N1N=C(c2ccc(Cl)cc2)CC1c1ccco1)c1ccccc1O (stereo not drawn)	i	i	i	18µM	i	i
CCN(CC)CCn1c(=S)[nH]c2cc3c(cc2c1=O)OCO3	i	45µM	i	45µM	i	i
COc1ccc(OC)c(-c2cc(C3CCN(c4ncccc4[N+](=O)[O-])CC3)[nH]n2)c1	?	25.1µM	12.6µM	35.5µM	i	?
COc1ccc(-c2cc3nc(C)c(CCC(=O)NC4CCCCC4)c(C)n3n2)c(OC)c1	i	i	i	i	nt	nt
CN(C)c1ccc(/C=N\Nc2ccccn2)cc1	?	?	25µM	40µM	i	?
COc1cc(C(=O)Oc2c(CN3CCOCC3)cc(Cl)c3cccnc23)cc(OC)c1OC	i	56µM	20µM	i	-92	-92
Cc1csc(SC(C)C(=O)NCC2CCCO2)n1 (stereo not drawn)	i	i	i	40µM	i	i
COc1ccccc1COC(=O)CN1C(=O)NC2(CCCCC2C)C1=O (stereo not drawn)	i	i	i	i	i	i
O=C(Cn1cc([N+](=O)[O-])ccc1=O)N1CCc2ccccc21	i	i	nt	nt	i	i
COc1ccc(CC2CCOC2=O)cc1 (stereo not drawn)	i	i	nt	i	i	i
Cc1c(C(=O)NCCN(C)C)sc2nc3n(c(=O)c12)CCC3	i	i	i	i	nt	nt
c1ccc(CCNc2ccccc2)cc1	nt	nt	56µM	?	nt	nt
Cn1c(-c2cnn(-c3ccccc3)c2-n2cccc2)n[nH]c1=S	i	8.9µM	i	8.9µM	nt	i
COC(=O)c1cc2oc3ccccc3c2n1Cc1ccc(Cl)cc1	i	i	i	i	nt	nt
CCOC(=O)c1cc2c(=O)n3ccccc3nc2n(C(C)C)c1=NC(=O)c1ccncc1	i	?	i	56.2µM	i	i
Cc1ccc(C)c(OCc2cc(C(=O)N3CCN(c4ccccc4C)CC3C)no2)c1 (stereo not drawn)	i	i	i	i	i	i
SMILES	HP1b chromo inh	JMJD2A Tudor	BAZ2B inh	G9a inh	CtBP-E1A blk	Six1-Eya2 blk
COc1ccc(Br)cc1C1CC(=O)N2CN(Cc3ccccc3)CSC2=C1C#N (stereo not drawn)	i	?	i	1.4µM	i	i
Cc1ccc(C(=O)NC(=S)Nc2ccccc2N2CCOCC2)cc1C	?	?	?	22µM	i	i
Cc1ccc(Nc2nnc(SCC(=O)NC(Cc3c[nH]c4ccccc34)C(=O)O)s2)cc1 (stereo not drawn)	i	i	50µM	13µM	nt	?
COc1cccc(/C=N/Nc2nc3ccccc3n3cnnc23)c1O	i	i	?	i	-93	-87
CCN(CC)c1ccc(/C=N/NC(=O)CNC(=O)c2ccc3c(c2)OCCO3)cc1	i	i	i	45µM	i	?
COc1ccc(Cl)cc1C(=O)Nc1ccc2c(c1)OCCO2	i	i	i	i	i	i
COc1cccc(-c2sc3ccccc3c2-c2ccc(OCCN3CCCC3)cc2)c1	?	44.7µM	nt	nt	i	i
O=C(c1ccco1)N1CCC2(CCCN(c3ccccc3)C2)CC1	nt	nt	nt	i[12.7 µM]	nt	nt
CC(=O)O[C@@]1(C(C)=O)CCC2C3CC(C)C4=CC(=O)CC[C@@]4(C)C3CC[C@]21C (stereo partly drawn)	nt	nt	nt	i[2.33 µM]	nt	nt
CC(NC(=O)c1ccccc1NC(=O)CSc1nnnn1C)c1ccccc1 (stereo not drawn)	i	i	i	i	i	i
COCCCNCC(=O)c1c(N)n(Cc2ccccc2)c(=O)n(C)c1=O	i	79µM	?	?	i	i
c1ccc(-c2ccccc2OCCCCn2ccnc2)cc1	40µM	20µM	50µM	nt	i	i
CCc1nnc(NC(=O)c2sc3nc4c(cc3c2N)CCCCCC4)s1	i	i	i	44.7µM	i	i
CCN(CC)S(=O)(=O)c1ccc2c(c1)nc(SCC(=O)N1CCCCCC1)n2-c1ccc(OC)cc1	i	i	i	i	i	i
COc1cccc(-c2cnc3c(NC(C)=O)cc(-c4ccc(S(C)(=O)=O)cc4)cn23)c1	nt	nt	nt	nt	i	i
Cc1ccc(C)c(S(=O)(=O)N2CCN(C(=O)c3ccc(N4CCCC4)c([N+](=O)[O-])c3)CC2)c1	i	?	?	32µM	?	i
CCOC(=O)c1ccc(N2C(=O)c3n[nH]c(-c4cccs4)c3C2c2cccc(F)c2)cc1 (stereo not drawn)	i	?	nt	i	nt	nt
Cc1cc(C)cc(NC(=O)C2CCN(S(C)(=O)=O)CC2)c1	i	i	i	i[0.501 µM]	i	i
O=[N+]([O-])c1ccc(/C=N/n2c(-c3ccccc3)n[nH]c2=S)cc1	i	40µM	i	0.56µM	i	i
CCCC12CN3CC(C)(CN(C1)C3c1ccco1)C2=O (stereo not drawn)	i	56µM	i	i	i	i
CCCNc1ccc(-c2nc(-c3ccncc3)no2)cc1[N+](=O)[O-]	i	i	i	i	nt	nt
